Bioassay records as filed in PubChem.
The list is not random: actives were taken first. Their share in the collection is about 3.9%.
BH1578 lux ind: inducers of Vibrio cholerae quorum light production without autoinducers | activation, % at 18.7 µM | V. cholerae BH1578 lux reporter, luminescence, 6 h | hit rate 0.16% among 350,000; in the data active = activation mostly above about 9.7%, no sharp cut-off; inconclusive = no clear call, values can overlap the other calls; inactive = mostly below about 3.7%
Anthrax LF prot: inhibitors of Bacillus anthracis lethal factor protease; P15917; multiplex microsphere protease cleavage assay, LF; inhibition, % at 10 µM; hit rate 0.12% among 360,000; also: plate controls were buffer without enzyme for full effect and enzyme alone for no effect
Target sequence (P15917 whole entry, looked up): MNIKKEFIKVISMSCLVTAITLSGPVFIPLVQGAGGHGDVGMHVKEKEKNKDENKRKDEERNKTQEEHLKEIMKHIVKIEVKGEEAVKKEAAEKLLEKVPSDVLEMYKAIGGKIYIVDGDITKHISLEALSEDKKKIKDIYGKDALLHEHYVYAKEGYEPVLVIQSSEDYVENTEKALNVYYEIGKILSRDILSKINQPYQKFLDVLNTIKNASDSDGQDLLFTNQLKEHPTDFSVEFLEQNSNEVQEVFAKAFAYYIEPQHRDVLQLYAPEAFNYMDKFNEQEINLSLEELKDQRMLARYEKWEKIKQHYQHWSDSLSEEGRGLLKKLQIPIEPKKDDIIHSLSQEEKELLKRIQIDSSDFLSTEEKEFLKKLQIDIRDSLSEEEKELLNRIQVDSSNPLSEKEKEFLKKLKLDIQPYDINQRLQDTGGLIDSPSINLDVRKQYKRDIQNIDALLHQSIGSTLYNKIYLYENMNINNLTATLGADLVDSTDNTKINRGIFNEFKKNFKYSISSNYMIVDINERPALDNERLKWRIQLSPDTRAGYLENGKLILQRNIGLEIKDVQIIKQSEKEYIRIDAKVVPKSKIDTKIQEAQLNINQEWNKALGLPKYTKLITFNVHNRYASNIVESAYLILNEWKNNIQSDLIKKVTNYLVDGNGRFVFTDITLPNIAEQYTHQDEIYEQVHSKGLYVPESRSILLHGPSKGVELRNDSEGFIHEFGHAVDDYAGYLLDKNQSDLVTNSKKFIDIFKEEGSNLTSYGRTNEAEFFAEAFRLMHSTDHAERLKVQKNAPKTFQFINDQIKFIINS
BoNT A protease: BoNT A light chain protease inhibition. hit rate 0.17% among 360,000. inhibition, % at 10 µM. multiplex microsphere protease substrate cleavage, flow cytometry; also: plate controls were buffer without enzyme for full effect and enzyme alone for no effect
BoNT-F LC inh: BoNT F light chain protease inhibition; Multiplex microsphere protease cleavage assay, flow cytometry; inhibition, % at 10 µM; hit rate 0.22% among 360,000; in the data active = inhibition above about 35%, passing the limit was not always enough; inconclusive = no clear call, values can overlap the other calls; also: plate controls were buffer without enzyme for full effect and enzyme alone for no effect
MazEF act: activators of E. coli MazEF toxin-antitoxin RNase; activation, % at 20 µM; P0AE70; FAM/BHQ RNA-DNA oligo cleavage fluorescence, 5 h; hit rate 0.32% among 350,000; in the data active = activation above about 50%
Bead autofluor: flagged as autofluorescent in microsphere protease counterscreen | compound autofluorescence counterscreen, microsphere flow cytometry; active compounds read high | AID 624483 | fluorescence intensity (test concentration not listed) | hit rate 3.1% among 360,000; in the data active = fluorescence intensity above about 16000; inconclusive = no clear call, values can overlap the other calls
* marks the source's active call; other numbers are inactive results; i = inactive; ? = inconclusive; · = no result given. Rule as the data show it, unless noted: active = inhibition above about 30%; inconclusive = no clear call, values can overlap the other calls; inactive = below that.

SMILES	BH1578 lux ind	Anthrax LF prot	BoNT A protease	BoNT-F LC inh	MazEF act	Bead autofluor
O=C(Nn1c(O)c(C=C2N=c3ccccc3=N2)sc1=S)c1ccccc1	-1.8	77.5*	108.1*	65.3*	-5.1	7668
COc1ccc(-c2cc(C(=O)Nc3c(C)n(C)n(-c4ccccc4)c3=O)c3ccccc3n2)c(OC)c1	-0.5	-2.6	0.3	-5.3	-5.5	4482
Cc1ccc(CNC(=O)C2CCC(=O)N2Cc2ccccc2Cl)cc1 (centres undefined)	-1.0	2.3	-2.5	32.9	-3.0	3785
CCOC(=O)C1=C(C)N(c2ccccc2)C(=O)/C1=C\c1ccc(O)c(OC)c1	i	-10.0	-0.3	-4.1	6.7	3511
CCOC(=O)[C@@H]1[C@H]2COc3ccc(Br)cc3[C@@H]2N2C(=O)N(c3ccc(F)cc3)C(=O)[C@]12C	i	-0.2	-0.1	-9.7	1.6	3032
Cc1ccc(C(=O)COC(=O)c2cnccn2)cc1	-0.3	2.9	-0.2	5.0	7.4	3195
COc1ccc(-c2c3c(nc4sc(C(=O)Nc5ccccc5)c(N)c24)CCC3)cc1	-6.2	1.0	3.1	7.6	-10.2	15948
O=C1C[C@@H]2C(=O)N(c3ccccc3)C(=O)[C@@H]2[C@@H]2CN(S(=O)(=O)c3ccccc3)[C@@H](c3ccccc3)[C@H]12	·	7.8	-0.4	-4.5	·	5791
Cc1c(Cl)cccc1NC(=S)NNS(=O)(=O)c1ccc([N+](=O)[O-])cc1	i	0.2	-1.5	-7.0	-2.2	5627
COc1ccc(S(=O)(=O)N(CC(=O)NCc2ccncc2)Cc2ccccc2)cc1	-0.6	-1.3	-0.2	-19.9	4.1	4105
Cc1c(NC(=O)CSc2nnnn2-c2ccc(O)cc2)c(=O)n(-c2ccccc2)n1C	i	-1.9	?	-3.5	1.2	23720*
CCCCOC(=O)C1=C(C)Nc2ncnn2C1c1ccc(OCC)c(OC)c1 (centres undefined)	-0.2	-5.0	1.3	0.5	5.8	19529*
c1ccc2[nH]c(CN3CCCCCC3)nc2c1	-0.2	0.2	1.3	-1.7	3.4	20479*
O=C(Nc1ccc(NC(=O)c2sc3ccccc3c2Cl)cc1Cl)c1ccco1	i	-7.4	8.1	13.7	-37.3	19130*
Cc1ccc(N(C(=O)CNC(=O)c2ccco2)C(C(=O)NCC2CCCO2)c2ccccc2)c(C)c1 (centres undefined)	-0.1	1.1	0.7	4.4	3.4	5412
Cc1ccc(C)c(NC(=O)CNS(=O)(=O)c2ccccc2)c1	i	-1.2	?	-2.9	-2.6	16924*
CCOC(=O)NC1(C(F)(F)F)NC(=O)N(Cc2ccco2)C1=O (centres undefined)	-0.2	1.9	?	-0.2	9.7	16624*
Cn1nc(C(C)(C)C)cc1C(=O)N1CCCCC1c1cc(C(=O)NCc2ccc(F)cc2)no1 (centres undefined)	0.4	-5.7	-0.1	3.9	·	3888
COCCNc1nc2c(c(=O)n(Cc3cccc(Cl)c3)c(=O)n2C)n1C	-0.6	-2.2	-1.5	7.3	3.7	5111
COc1ccc(-c2ccc(-c3nnc(-c4cc(OC)ccc4OC)o3)cc2)cc1	i	0.8	?	-0.5	7.0	22687*
CCC(NC(=S)NCc1ccc(F)cc1)c1ccc(C(C)C)cc1 (centres undefined)	-0.9	-3.3	2.9	6.1	-1.5	5499
O=S(=O)(N=S(N1CCCCC1)N1CCCCC1)c1ccccc1	1.7	1.1	?	1.9	5.0	19826*
NCCN=C1NS(=O)(=O)c2ccccc21	i	-1.5	0.2	-3.8	5.9	5785
COc1ccc(Oc2ccc(/C=C/C(=O)c3cccc(OC)c3)cc2[N+](=O)[O-])cc1	i	-4.8	-2.7	-21.2	-6.8	10663
COc1ccccc1Nc1nnc(C)c(=O)[nH]1	i	-1.3	-0.8	-2.5	0.3	16456*
SMILES	BH1578 lux ind	Anthrax LF prot	BoNT A protease	BoNT-F LC inh	MazEF act	Bead autofluor
CCCCN(C(=O)Cn1ncc(Cl)c(Cl)c1=O)c1c(N)n(CC(C)C)c(=O)[nH]c1=O	i	-6.9	-0.4	-1.8	-1.9	4485
O=C(CSc1nnc(NC2CCCCC2)s1)N1CCOCC1	-0.2	-11.6	-0.5	5.8	0.1	3597
Cc1nc(-c2cccc(NS(=O)(=O)c3cccc4ccccc34)c2)cs1	-1.8	-0.7	?	3.1	1.6	22200*
CCCCOc1ccc(CN(C)c2ncnc(N)n2)cc1	-1.4	-2.6	?	1.2	0.9	22920*
O=C(NNC(=O)c1cccc2ccccc12)c1ccc(Br)cc1	-0.8	-7.0	-1.1	0.3	65.7*	4268
Cc1cccc(C=Nc2ccccc2C(N)=O)c1	1.0	-5.5	-4.2	-5.4	3.5	24521*
Cc1ccc(-c2ccccc2NC(=O)CS(=O)CC(=O)Nc2ccc(C)c(Cl)c2)o1 (centres undefined)	-0.6	0.1	2.6	7.3	385.2*	5567
O=C1c2oc3ccccc3c(=O)c2C(c2cccc(Br)c2)N1Cc1ccco1 (centres undefined)	i	-1.4	-0.8	-0.2	12.9	20275*
CC(=O)Nc1ccc(S(=O)(=O)Nc2cccc(-c3ccc4nncn4n3)c2)cc1	-0.2	-1.3	0.2	-4.6	3.6	2045
Cc1cc(C(=O)NNC(=S)NCC2CCCO2)cs1 (centres undefined)	-0.1	-8.0	2.5	1.2	5.9	19574*
CCN(CC)S(=O)(=O)c1cc(C)ccc1NC(=S)Nc1cccnc1	-0.4	-1.1	-0.2	-3.6	-0.9	4377
N#C/C(=C\c1cn(CCOc2ccccc2)c2ccccc12)C(=O)NCc1ccco1	-0.7	-6.1	-1.0	-16.2	7.6	6136
COc1ccc(CC/C(=N\O)C2(O)CCCCC2)cc1	i	-3.3	-1.5	-6.7	5.1	24221*
CCN(Cc1ccccc1)S(=O)(=O)c1nc2nc(C)c(C)c(C)n2n1	i	-0.5	-2.4	-4.0	2.6	17154*
CCCCN(CCCC)Cc1cc(=O)oc2cc(OC)c(Cl)cc12	·	-8.4	-0.4	-13.0	·	6059
CC(O)(c1ccccc1)c1nc(-c2ccncc2)cs1 (centres undefined)	-0.1	-0.9	0.1	-4.8	·	3524
CS(=O)(=O)Nc1ccc(OCc2ccccc2)cc1	-0.2	-0.3	-3.0	-5.3	-4.1	24301*
COCOc1ccc(-c2ncc(OC)nc2NC(=O)c2cc(C)oc2C)cc1	i	1.9	-0.8	-11.3	·	4484
O=C(NCC1CCCO1)c1cccc(Oc2ccc([N+](=O)[O-])cc2)c1 (centres undefined)	i	-3.7	0.9	3.1	-5.4	5616
CCOC(CNC(=O)c1ccc2c(c1)nc(C)n2-c1cccc(F)c1)OCC	-0.2	-3.5	-0.9	-3.6	-2.4	23358*
COc1ccc(N(C(=O)CNC(=O)c2cccs2)C(C(=O)NC2CCCC2)c2cccnc2)cc1 (centres undefined)	-0.8	-3.1	-0.6	-1.9	-0.8	4236
COc1ccc2oc(=O)c(-c3nc(C)cs3)cc2c1	4.0	7.1	?	12.1	1.2	20394*
COCCNC(=O)C(c1ccco1)N(Cc1ccc(OC)cc1)C(=O)Cn1nnc2ccccc21 (centres undefined)	-0.6	2.9	1.3	38.9*	-8.3	3406
